Assay results as given in the supplement of paper PMC3334620.
Over roughly 33,000 sequences, “E-score (-0.5 to 0.5)” has its median near -0.043; the highest 2% begin near 0.37. This is one part of a sample in which the highest values are shown more often than they occur.

Each sequence was assayed against T1, Upc2 (UniProt Q12151) (assay: PBM E-score (8-mer binding enrichment) (E-score (-0.5 to 0.5)); higher = stronger / more preferred TF binding). Conditions: protein concentration: 200 nM; construct: GST-full length.
T1 sequence: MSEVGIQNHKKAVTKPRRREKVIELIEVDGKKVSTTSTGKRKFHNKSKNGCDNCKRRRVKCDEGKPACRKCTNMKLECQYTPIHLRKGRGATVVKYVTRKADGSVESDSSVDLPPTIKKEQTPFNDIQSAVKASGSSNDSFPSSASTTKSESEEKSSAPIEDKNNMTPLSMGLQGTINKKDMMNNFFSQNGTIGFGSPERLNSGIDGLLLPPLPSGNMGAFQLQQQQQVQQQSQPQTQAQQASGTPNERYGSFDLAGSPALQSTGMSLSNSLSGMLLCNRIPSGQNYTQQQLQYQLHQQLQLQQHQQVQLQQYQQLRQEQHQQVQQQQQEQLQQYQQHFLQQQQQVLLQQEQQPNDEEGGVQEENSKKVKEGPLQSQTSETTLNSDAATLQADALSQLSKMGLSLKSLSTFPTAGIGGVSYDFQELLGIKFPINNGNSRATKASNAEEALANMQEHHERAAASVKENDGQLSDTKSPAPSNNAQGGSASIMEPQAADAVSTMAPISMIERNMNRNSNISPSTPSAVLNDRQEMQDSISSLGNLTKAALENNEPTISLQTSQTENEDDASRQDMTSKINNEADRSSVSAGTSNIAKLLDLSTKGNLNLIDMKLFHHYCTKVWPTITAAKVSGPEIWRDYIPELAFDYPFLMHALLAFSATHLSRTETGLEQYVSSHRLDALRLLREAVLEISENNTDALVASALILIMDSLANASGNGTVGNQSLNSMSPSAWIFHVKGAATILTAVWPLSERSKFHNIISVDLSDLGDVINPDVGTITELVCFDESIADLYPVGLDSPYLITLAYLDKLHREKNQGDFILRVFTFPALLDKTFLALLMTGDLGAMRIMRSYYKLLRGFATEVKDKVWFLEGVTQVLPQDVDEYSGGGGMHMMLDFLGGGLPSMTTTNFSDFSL
Method in brief: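 GST-tagged yeast TFs (full-length or DNA-binding domain) were made by PURExpress in vitro transcription/translation and applied at about 100-200 nM to universal all-10-mer Agilent arrays. The arrays were made double-stranded by primer extension, on fresh or once-stripped slides. Bound protein was detected with fluorescent anti-GST, and scans were normalised with masliner. Each ungapped eight-base word, pooled with its reverse complement, received an E-score (modified Wilcoxon-Mann-Whitney statistic) from the Universal PBM Analysis Suite.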

| Sequence | PBM E-score |
| --- | --- |
| TTCGACAA | 0.0423 |
| GAAGGCGC | -0.132 |
| CGTACACC | 0.382 |
| ACCCGTAC | 0.354 |
| CGTATGGA | 0.423 |
| CCGGAACA | -0.189 |
| CCGTATGC | 0.356 |
| CCGCAGCA | -0.267 |
| CTGTACAA | 0.0214 |
| GAAATTCC | -0.186 |
| CCCGTAGA | -0.00639 |
| CACTCGTC | 0.0141 |
| CATGGGGC | -0.34 |
| ACATAACG | 0.116 |
| AACGATCA | 0.379 |
| CGCCGTAA | 0.285 |
| CCGTTCAC | 0.291 |
| AGGAGGCG | -0.326 |
| GGCCGTAC | 0.389 |
| GCGTTTCC | 0.0493 |
| GTCGTACA | 0.483 |
| ACTAGATG | -0.122 |
| CCGTTCCG | 0.323 |
| AAGCTGGT | -0.0392 |
| ATCGTTCG | 0.384 |

| Sequence | PBM E-score |
| --- | --- |
| CACTTCAA | -0.0335 |
| GGCAATCA | -0.196 |
| ACGTTTAA | 0.407 |
| AACGTTGA | 0.0964 |
| GCAAACAA | 0.00753 |
| ATCGTTTC | 0.401 |
| CGTACATA | 0.415 |
| CTGGGTAA | -0.00044 |
| AGGTATAC | 0.339 |
| AGATGAAT | -0.206 |
| CTGGTATC | -0.187 |
| AGCTAATC | -0.0679 |
| CGCGTACC | 0.302 |
| CTGGTACA | -0.0228 |
| AGCGTACA | 0.301 |
| ATTCTAAC | -0.125 |
| CATACAAG | -0.192 |
| CTTGTACA | -0.0692 |
| CAAGTAAA | 0.0181 |
| AGGCGTGC | -0.0583 |
| CCGAGGTA | 0.125 |
| ATCGAGGG | -0.0211 |
| ATGTCTCA | -0.192 |
| AGTATAGA | 0.137 |
| AGAGGGTG | -0.171 |

| Sequence | PBM E-score |
| --- | --- |
| ACTCGTTC | 0.46 |
| GCAATCTA | -0.0928 |
| CGACTCTA | 0.0472 |
| AAGTATAT | 0.104 |
| GTATCGTA | 0.423 |
| GTTTCGTA | 0.446 |
| AACGACTC | 0.401 |
| CCTCGTCC | -0.3 |
| AAAAACGT | 0.0237 |
| ACTAAACC | 0.0385 |
| CGAAGTAG | 0.00964 |
| CAGGTGAG | -0.277 |
| ACATGCGA | 0.128 |
| ATAACGAT | 0.144 |
| GTACGGTA | 0.365 |
| ACAATCCA | -0.0823 |
| GTCGAGTA | 0.0357 |
| CACGAACG | 0.343 |
| GTCGCTGA | -0.0513 |
| GCCATCTA | -0.299 |
| CGCGTACA | 0.35 |
| ATGTGAAT | 0.12 |
| CCATAGAA | -0.25 |
| CATACCAG | -0.0446 |
| ATACGATA | 0.472 |

| Sequence | PBM E-score |
| --- | --- |
| CGTCGTGC | 0.0916 |
| AGCAAGAG | -0.203 |
| ATAACCTC | -0.0875 |
| CCATACGC | 0.322 |
| AGAAGCGG | -0.222 |
| GGACGTAC | 0.138 |
| GGATGGTA | 0.0248 |
| GCTGGACC | -0.0565 |
| AGCGTTCA | -0.0376 |
| AACGAGTA | 0.437 |
| ACTCGACA | 0.0576 |
| GCTTCGGA | 0.102 |
| CCTCGTTA | 0.399 |
| GCTAACGA | 0.304 |
| TTATCCAA | 0.0246 |
| AAACGGGG | 0.398 |
| AAGGTTAT | -0.0588 |
| ATAACGAA | 0.197 |
| CTTGCACC | 0.0237 |
| CGTATGCC | 0.372 |
| AGTCTTTC | -0.0324 |
| CGTACGAC | 0.449 |
| CCAAGAAG | -0.227 |
| CCACGATC | 0.125 |
| CCGCATAC | 0.197 |

| Sequence | PBM E-score |
| --- | --- |
| CACGTATC | 0.132 |
| ACGACGAG | 0.367 |
| ATACGAAG | 0.476 |
| CTTCGTGC | -0.0549 |
| CCCGTAAG | 0.208 |
| GCAACTGA | 0.0086 |
| TGGCGTAA | 0.0743 |
| GCTCGTCA | 0.0569 |
| CGTTCCCC | 0.333 |
| ACGAGGTA | 0.382 |
| CCGTACGC | 0.308 |
| CACGACAC | 0.114 |
| CCGTACTA | 0.282 |
| CCTGTAAA | -0.0269 |
| ACAGTACC | -0.176 |
| CTACGATC | 0.288 |
| AGTGTCAG | -0.0575 |
| GCAAACGA | 0.462 |
| CTGGCTCC | -0.252 |
| CCACGTTA | 0.136 |
| TGCGACCA | 0.0986 |
| AGCGTAAT | -0.0565 |
| ATGGGAGA | -0.251 |
| AGTTCGTC | 0.0871 |
| CGTTCAAC | 0.382 |

| Sequence | PBM E-score |
| --- | --- |
| AACGTATA | 0.443 |
| CCGGTACG | 0.421 |
| AATCCAGG | 0.0108 |
| ATAGGCGG | -0.0532 |
| AAGACTCA | -0.172 |
| CAGTACAA | -0.0317 |
| CTGTTAGC | -0.142 |
| ACTTGGCC | -0.0135 |
| GGCTTTGA | -0.0097 |
| AACGTTCC | 0.152 |
| ATCAGACG | 0.0965 |
| ACCGTAGA | 0.178 |
| AATGCAGA | -0.0923 |
| CCACCGTC | -0.227 |
| CGGAACAA | 0.0835 |
| AACTGTGT | -0.137 |
| CACACTTA | -0.00527 |
| AAATGCAG | -0.0984 |
| ACACCAGC | -0.111 |
| CGTTCAGC | 0.396 |
| ATACGGGG | 0.411 |
| CCGCTTCA | -0.0583 |
| CCCCAACG | -0.107 |
| AGCGAGGA | 0.144 |
| AGAGCTAG | -0.113 |

| Sequence | PBM E-score |
| --- | --- |
| CCCTCTCC | -0.339 |
| CTCAGCTC | -0.114 |
| AGGAACGC | 0.114 |
| AAGAACGG | 0.0306 |
| AAATACGT | 0.109 |
| GCCGTATA | 0.48 |
| ATCATACG | 0.383 |
| ATCGTTCA | 0.443 |
| AGCGAGAG | 0.229 |
| CCCGTACA | 0.398 |
| GGTATGAC | -0.204 |
| AACGACGA | 0.454 |
| AGGAGCCT | -0.12 |
| ACTTCGTA | 0.429 |
| CGTTAACG | 0.422 |
| ACACTCAT | -0.233 |
| ACCTATAC | 0.382 |
| CGCTACGC | 0.136 |
| CCAAACGA | 0.476 |
| GCTCGCTA | 0.196 |
| CAGTCGTC | -0.106 |
| GCACAAAC | 0 |
| GGTATGGA | -0.146 |
| AACATCAT | -0.094 |
| GCCGCGTA | 0.271 |

| Sequence | PBM E-score |
| --- | --- |
| AAGCGATA | 0.205 |
| CCCAGCCA | -0.0649 |
| AACATACT | 0.0309 |
| CACGTACA | 0.272 |
| CGCAGTCA | -0.228 |
| GCCTCGTA | 0.473 |
| ATCGATCC | -0.00332 |
| CAATCTTA | 0.065 |
| CCGAGATC | 0.018 |
| CTCTCAAG | -0.308 |
| CCGACGAA | 0.067 |
| ATATCTAC | 0.0208 |
| TAGATTAA | 0.104 |
| AAAACGAG | 0.316 |
| CATTGGTA | -0.184 |
| ACGAGGAC | 0.384 |
| TACGTACA | 0.341 |
| TCTCGTAA | 0.434 |
| AAAGGAGC | -0.113 |
| CCGATCTC | -0.136 |
| GTGTTCAA | -0.00045 |
| GAATCGTC | 0.052 |
| GCGAAAAA | 0.148 |
| CACCTAGG | -0.103 |
| AAGCCAGA | -0.2 |

| Sequence | PBM E-score |
| --- | --- |
| AGTATAAC | 0.172 |
| GGCGCAAC | 0.00488 |
| CCGCTGGC | -0.258 |
| GCGTACCC | 0.244 |
| GCCTATCA | -0.187 |
| ATCGTACA | 0.468 |
| CAATACGG | 0.196 |
| CAACGAGA | 0.314 |
| GGTATGAA | 0.0119 |
| GAACGACC | 0.429 |
| CGATACGC | 0.267 |
| AAACGAGA | 0.469 |
| AATCGTCT | 0.0582 |
| CCTACGAG | 0.341 |
| TGCGTACA | 0.318 |
| CGATCGTA | 0.437 |
| CGCATACC | 0.212 |
| GAATCGTA | 0.387 |
| CTGCAGAC | -0.0383 |
| CCGTACAC | 0.382 |
| CTACAACC | 0.0888 |
| ACAACACT | 0.0862 |
| CGTCGATC | -0.0198 |
